The values that follow come from PubChem BioAssay (NCI).

Compounds without any hit were thinned out: in the full panel of roughly 83,000, 20% have a hit.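 48-hour exposure, single concentration, 96-well plates; percent growth endpoint where 0 means no net growth. Active: below 10.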 The source made the active and inactive calls.

In the experiment the test system is LOX IMVI melanoma. The experiment is described as follows: NCI-60 one-dose screen, 48 h (100 = growth as untreated, 0 = no growth, -100 = all killed). The following applies: 10 µM unless noted.
With `COC1=C(C)C(=O)c2c(c(CCCl)c3n2CCC3O)C1=O` (stereo not given), the growth is -23.5% (active). The result for `Oc1ccc(C#CCOc2ccccc2)cc1CNCCN(Cc1ccccn1)Cc1ccccn1` reads 3.51% (active). The same measure for `CCc1nnc(NC(=O)c2nnn(-c3ccccc3)c2-c2ccco2)s1`: 89% (inactive); for `CNc1nc2c(s1)C(c1cccc(F)c1)CC(=O)N2` (stereo not given): 98.4% (inactive); for `CC(=O)O.CN1[CH-]N(Cc2ccc(C#N)cc2)c2ccccc21.[Ag+]`: 91.8% (inactive). The result for `CCc1ccc(Oc2c(-c3ccc(OCc4ccc(Cl)cc4)cc3O)nn(C)c2C(F)(F)F)cc1` reads -24.6% (active); that for `CCC(=O)Nc1ccc(-c2nc(-c3cccc(OC)c3)c(-c3ccnc(Br)c3)[nH]2)cc1`, 43.3% (inactive); that for `CC/C=C\C[C@@H](O)C/C=C1/C(=O)C=C[C@H]1C/C=C\CCCC(=O)OC`, -69% (active). Consider `CC(=O)CC(c1ccccc1)c1c(C)[nH]c2ccccc12` (stereo not given), for which the growth is 90.5% (inactive). The same measure for `Cc1nc2cnc(N)c(C#Cc3cncc(C(=O)Nc4ccc(CN5CCN(C)CC5)c(C(F)(F)F)c4)c3)c2nc1C`: -88.8% (active); for `COc1ccc(-c2nc(NCCO)[nH]c(=O)c2C#N)cc1`: 103% (inactive); for `COc1ccn2c(C(C)=O)cc(C(=O)c3ccc4c(c3)Sc3ccccc3N4)c2c1`: 19.7% (inactive).

`COC(=O)C(Cc1ccccc1)NC(=O)NC(=O)NC(=O)CI` (stereo not given): the growth was -78.8% (active). On to `O=C1CCC(C(=O)NCCNCCNC(=O)C2CCC(=O)N2)N1` (stereo not given), for which the growth is 96.5% (inactive).

Turning to `C(=N/Nc1ncnc2nc[nH]c12)/c1ccccn1`, the growth is 19.1% (inactive).
